Experimental findings from the supplement of paper PMC6555819 are described below.

The subject of the first test is RARa:RXR (NR concentration 270 nM, RXRa partner concentration 90 nM). The test is described as follows: PBM binding z-score (relative to random genomic background probes); higher = stronger binding; sequences stand for … in GC…GCGATTGACAGCGTAGAATGAAGG
In short, it runs like this:
(§1)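 Probes were double-stranded and carried 34-nt variable regions with direct-repeat seeds, single-nucleotide variants, half-site ablations and random human genomic background sequences, printed on custom Agilent 4×180K protein-binding microarrays. Arrays were incubated 1 h with ligand-free nuclear receptor dimers in PBS pH 7.4, 2% milk, 0.02% Triton X-100, 1 mM DTT, 0.2 mg/mL BSA and 0.4 mg/ml salmon testes DNA. Antibodies against each partner (one per run) detected binding, and scanned fluorescence was regression-normalized. Binding z-scores use the random background probes as reference.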
On to ATCTCTAGGTAACAAGTTCAGTGAAAGAGAGGAC, for which the PBM binding z-score amounted to 0.933.
Still for that read-out and setting: next, ACTTACGGGTCATCGAGGTTATAGCACGCGTATA: 4.92; CCGACTGGGGCAGAAAGGCTACCATACCATCCGG: -0.589.
ACTTGCAGGCCAAGTTTGGGTCACTCAAACAAAG: the PBM binding z-score worked out at 1.61.
Still for that read-out and setting: next, AGAACGAGGGCAATGAGTTGTTAGCACGGGTGGC: 0.0367; CCTTACGGGTCAAGGTTATAGGACGGGTGGTACG: 4.15; CCTTACAGGTCACTCCAGGTTATAGCATCGGAGT: 3.71.
On the same count and under the same terms, the same measure for TCTACTAGGTCAGTTGGTCAGCTAACGAGCTGCC: 0.904; for TAGCCTAGGTGAGATCGGGCCAGTATACGCTATA: 0.347; for TGTCAAAGTTCAAAGGTAACGGAAGTATCCACAC: 6.93.
Same read-out and setting: next, TCATAAAGGTAAAGGTGAAAGTCGAACGATATGA: 2.37; ACCGAAAGGTCGAGGTGAGTATAGAGAAAGGGAA: 3; GATACAGGCTCAAGGCCAGAGTACGCGTATTGAT: -0.806.
In the case of TCTTGTAGATCAAGCAGGTTAAGACAGCCTGAGT, the PBM binding z-score stood at 0.668.
Regarding TCGAGTAGGTTACCAATGGAGCATTCAGCTTTCT, the PBM binding z-score is -0.35.
Same read-out and setting: next, TTACCAAGGTGCGCTGAGGTCGTTGATCCAACTC: 1.4.
Same read-out and setting: the same measure for TAGCCGAGGTCAGATCGGGCCAGTATACGCTATA: 3.81.

The next test has as its system RARa homodimer (NR concentration 270 nM). Described as above. In short, it runs like this: as §1
In turn, CCTGCTAGGTCATGGTTAGCTAATCTACAGTATG had a PBM binding z-score of -0.015.
With AATACAGGGTCACTAGGCCAGTGTAGGTACGAAT, the PBM binding z-score was 0.647.
AGAACGAGGTCAATGAGTTGATAGCACGGGTGGC yielded a PBM binding z-score of 0.929.
Still for that read-out and setting: the same measure for TCTAGCAGGCCAGAGGGTCACTCTAGAGGTACGG: -0.492; for CCTATTAGTTGACTATAAGGGCAACCGAAGCTCG: 1.22.
Turning to ATCTCTAGGTAAAGATAGTTCAGTGCATGCAAAT, the PBM binding z-score is 0.906.
The same measure, in the same setting: the same measure for CCTCGGCGGACAACAGGAGGTCAGAGCTGCCAGA: 0.119; for AGAATGAGGGTAAGATCAGGGAAACAGAATACAT: 1.07.
In turn, TCTATTTGTTGAAGGGCAACCGACGAGTCCGTTT came in with a PBM binding z-score of 2.02.
Same read-out and setting: next, CGTCCAAGGTCAATACTAGGTCAGTGAAAGCATT: 0.743; GCTACTGGGGCATCAGCAGGTTACCATAACTTAA: -0.28; CCTCCAAGGTCAGCAGGTCAGTGAAAGCGACGTG: 0.668.
Sequence CCGACTGGGGCAGAAAGGTTACCATTCCATCCGG gave a PBM binding z-score of 0.0232.
Same read-out and setting: the same measure for CCTACTTGGTCAAGGTCACACACGCTATAGGTAC: 2.21; for CCTGCTAGGTGAATGGTCAGCTAAAGCAGCTCGC: -1.03.
Same read-out and setting: next, TCTTGTAGATCAAAAGTTAAGAAAGCCGAAGCCT: -0.386; CCTTACGGGTCACGCCAGGTTATAGCATCGGAGT: 1.14; GCGACTGGGGCAAAGCAGGTTAACATAAGGTTGG: -0.822.
GCGACTGCGGCAAAGCAGGTTACCATAAGGTTGG yielded a PBM binding z-score of -1.11.
Consider TAGCCTAGGTCAGATCGGGCCAATATACGCTATA, for which the PBM binding z-score is -0.0136.
Still for that read-out and setting: the same measure for AGAACGAGGGCACGTTGAGTTGATAGCAGAGTAG: -0.287.
On the same count and under the same terms, next, ACAAGCAGGCCAAGTTTGGGTCACTCAAACAAAG: -0.485; ATCTCTAGGTAACAAGTTCAGTGAAAGAGAGGAC: 1.19; ACTTACGGGTCATCGAGGTTATAGCACGCGTATA: 1.11.
The same measure, in the same setting: next, CCGACTGGGGCAGAAAGGCTACCATACCATCCGG: 0.0496; ACTTGCAGGCCAAGTTTGGGTCACTCAAACAAAG: -0.63; AGAACGAGGGCAATGAGTTGTTAGCACGGGTGGC: -0.253.
As for CCTTACGGGTCAAGGTTATAGGACGGGTGGTACG, the PBM binding z-score was 0.493.
On the same count and under the same terms, next, CCTTACAGGTCACTCCAGGTTATAGCATCGGAGT: 1.13; TCTACTAGGTCAGTTGGTCAGCTAACGAGCTGCC: 0.501.
On to TAGCCTAGGTGAGATCGGGCCAGTATACGCTATA, for which the PBM binding z-score is -1.23.
Sequence TGTCAAAGTTCAAAGGTAACGGAAGTATCCACAC registered a PBM binding z-score of 1.65.
On the same count and under the same terms, the same measure for TCATAAAGGTAAAGGTGAAAGTCGAACGATATGA: 0.551; for ACCGAAAGGTCGAGGTGAGTATAGAGAAAGGGAA: 0.981.
On the same count and under the same terms, next, GATACAGGCTCAAGGCCAGAGTACGCGTATTGAT: -0.764.
The same measure, in the same setting: next, TCTTGTAGATCAAGCAGGTTAAGACAGCCTGAGT: -0.0996; TCGAGTAGGTTACCAATGGAGCATTCAGCTTTCT: -0.787.
TTACCAAGGTGCGCTGAGGTCGTTGATCCAACTC yielded a PBM binding z-score of -0.803.
Still for that read-out and setting: next, TAGCCGAGGTCAGATCGGGCCAGTATACGCTATA: -0.0454.

The next test concerns RARb:RXRa (NR concentration 270 nM, RXRa partner concentration 90 nM). Described as above. In short, it runs like this: as §1
CCTGCTAGGTCATGGTTAGCTAATCTACAGTATG yielded a PBM binding z-score of 3.65.
On the same count and under the same terms, next, AATACAGGGTCACTAGGCCAGTGTAGGTACGAAT: 4.13; AGAACGAGGTCAATGAGTTGATAGCACGGGTGGC: 4.89; TCTAGCAGGCCAGAGGGTCACTCTAGAGGTACGG: 2.27.
For CCTATTAGTTGACTATAAGGGCAACCGAAGCTCG, the PBM binding z-score worked out at 1.25.
On the same count and under the same terms, the same measure for ATCTCTAGGTAAAGATAGTTCAGTGCATGCAAAT: 0.853.
The same measure, in the same setting: next, CCTCGGCGGACAACAGGAGGTCAGAGCTGCCAGA: 1.96; AGAATGAGGGTAAGATCAGGGAAACAGAATACAT: 0.741; TCTATTTGTTGAAGGGCAACCGACGAGTCCGTTT: 1.68.
Still for that read-out and setting: the same measure for CGTCCAAGGTCAATACTAGGTCAGTGAAAGCATT: 5.22; for GCTACTGGGGCATCAGCAGGTTACCATAACTTAA: 0.962; for CCTCCAAGGTCAGCAGGTCAGTGAAAGCGACGTG: 5.41.
Sequence CCGACTGGGGCAGAAAGGTTACCATTCCATCCGG came in with a PBM binding z-score of 1.52.
For CCTACTTGGTCAAGGTCACACACGCTATAGGTAC, the PBM binding z-score is 4.18.
Take CCTGCTAGGTGAATGGTCAGCTAAAGCAGCTCGC: the PBM binding z-score was determined as 1.
TCTTGTAGATCAAAAGTTAAGAAAGCCGAAGCCT: the PBM binding z-score was -0.12.
Still for that read-out and setting: next, CCTTACGGGTCACGCCAGGTTATAGCATCGGAGT: 4.35.
Consider GCGACTGGGGCAAAGCAGGTTAACATAAGGTTGG, for which the PBM binding z-score is 1.05.
With GCGACTGCGGCAAAGCAGGTTACCATAAGGTTGG, the PBM binding z-score is -0.06.
The same measure, in the same setting: the same measure for TAGCCTAGGTCAGATCGGGCCAATATACGCTATA: 2.94; for AGAACGAGGGCACGTTGAGTTGATAGCAGAGTAG: 2.42.
Consider ACAAGCAGGCCAAGTTTGGGTCACTCAAACAAAG, for which the PBM binding z-score worked out at 2.
Still for that read-out and setting: the same measure for ATCTCTAGGTAACAAGTTCAGTGAAAGAGAGGAC: 1.85.
On the same count and under the same terms, next, ACTTACGGGTCATCGAGGTTATAGCACGCGTATA: 4.11; CCGACTGGGGCAGAAAGGCTACCATACCATCCGG: 0.362; ACTTGCAGGCCAAGTTTGGGTCACTCAAACAAAG: 2.05.
With AGAACGAGGGCAATGAGTTGTTAGCACGGGTGGC, the PBM binding z-score is 2.13.
Consider CCTTACGGGTCAAGGTTATAGGACGGGTGGTACG, for which the PBM binding z-score came out at 4.13.
Sequence CCTTACAGGTCACTCCAGGTTATAGCATCGGAGT yielded a PBM binding z-score of 4.61.
In the case of TCTACTAGGTCAGTTGGTCAGCTAACGAGCTGCC, the PBM binding z-score amounted to 3.46.
Same read-out and setting: next, TAGCCTAGGTGAGATCGGGCCAGTATACGCTATA: -0.0511; TGTCAAAGTTCAAAGGTAACGGAAGTATCCACAC: 5.07.
Still for that read-out and setting: next, TCATAAAGGTAAAGGTGAAAGTCGAACGATATGA: 2.66; ACCGAAAGGTCGAGGTGAGTATAGAGAAAGGGAA: 4.17.
The same measure, in the same setting: the same measure for GATACAGGCTCAAGGCCAGAGTACGCGTATTGAT: -0.0838; for TCTTGTAGATCAAGCAGGTTAAGACAGCCTGAGT: 0.151; for TCGAGTAGGTTACCAATGGAGCATTCAGCTTTCT: 0.629.
In the case of TTACCAAGGTGCGCTGAGGTCGTTGATCCAACTC, the PBM binding z-score is 0.681.
The same measure, in the same setting: next, TAGCCGAGGTCAGATCGGGCCAGTATACGCTATA: 4.42.
